Where “and” joins values, the source holds several entries; their conditions need not be identical. Equal values may be shown once. Records with an inconclusive call do not appear. Calls of active or inactive are those of the source. How the source made its calls, unless noted: active means hit-call score of the fitted dose curve at least 0.9, where 1 is the maximum; inactive means score below 0.9.
How the values were obtained:
[1] = molecular target: Bile acid receptor (Homo sapiens) (UniProt Q96RI1); experiment: ATG_FXR_TRANS: Attagene TRANS-FACTORIAL HepG2 Assay for Farnesoid X Receptor (FXR) (AID 2282979; active means hit-call score of the fitted dose curve at least 0.9, where 1 is the maximum;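 further: hits raise reporter mRNA above DMSO so AC50 marks FXR activation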); conditions: HepG2 Attagene TRANS FXR-GAL4 reporter transcription
Outline: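 Reporter transcripts from transfected HepG2 cells were measured 24 h after dosing, using RT-PCR with capillary electrophoresis of 6-FAM-labelled fragments. The read-out reflects activity of exogenous FXR-Gal4 chimera on GAL4-UAS units, with induction relative to DMSO.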

[2] = molecular target: Oxysterols receptor LXR-alpha (Homo sapiens) (UniProt Q13133); experiment: ATG_LXRa_TRANS: Attagene TRANS-FACTORIAL HepG2 Assay for human Liver X Receptor alpha (LXRa) (AID 2282980; active means hit-call score of the fitted dose curve at least 0.9, where 1 is the maximum); conditions: HepG2 Attagene TRANS reporter, LXRa transactivation
Outline: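 Chemical-induced reporter mRNA measured by RT-PCR with fluorescent labelling and capillary electrophoresis after 24 h dosing of transiently transfected HepG2 cells expressing exogenous NR-Gal4 chimeras; increases scored against DMSO baseline.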

[3] = ATG_M_32_TRANS: Attagene TRANS-FACTORIAL HepG2 Assay for M32 Transcription Factor (Internal Marker) (AID 2282984; active means hit-call score of the fitted dose curve at least 0.9, where 1 is the maximum;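 further: transcript level of a background control reporter unit measured by RT-PCR and capillary electrophoresis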); conditions: HepG2 Attagene TRANS M32 internal marker reporter
Outline: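 Human hepatoma HepG2, transient MRTU transfection, 24 h treatment. RNA → RT-PCR → fluorescent primer extension → HpaI digest (2 h, 37 C) → CE. Positive-direction fit vs DMSO.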

[4] = molecular target: Nuclear receptor subfamily 4 group A member 2 (Homo sapiens) (UniProt P43354); experiment: ATG_NURR1_TRANS: Attagene TRANS-FACTORIAL HepG2 Assay for human Nuclear Receptor Related Protein 1 (NURR1) (AID 2282985; active means hit-call score of the fitted dose curve at least 0.9, where 1 is the maximum); conditions: HepG2 Attagene TRANS reporter, mRNA readout
Outline: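 After 24 h chemical dosing, total RNA from transiently transfected HepG2 cells was reverse-transcribed and reporter cDNA PCR-amplified, FAM-labelled and analysed by capillary electrophoresis. Activity fitted in positive direction, DMSO as negative control.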

[5] = molecular target: Transcriptional activator Myb (Homo sapiens) (UniProt P10242); experiment: ATG_Myb_CIS: Attagene CIS-FACTORIAL HepG2 Assay for human Myeloblastosis (Myb) Proto-Oncogene Transcription Factor (AID 2282986); conditions: HepG2 Attagene CIS-FACTORIAL Myb reporter transcription; actives raise or lower the signal
Outline: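 Transiently transfected HepG2 cells, treated 24 h. Reporter mRNA quantified by RT-PCR/capillary electrophoresis; bidirectional fit relative to DMSO.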

[6] = ATG_NFI_CIS: Attagene CIS-FACTORIAL HepG2 Assay for human Nuclear Factor I (NFI) (AID 2282989); conditions: HepG2 cis-regulatory reporter, NFI response element transcription; actives raise or lower the signal
Outline: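 Read-out: reporter mRNA via RT-PCR plus capillary electrophoresis with fluorescence detection. Transiently transfected HepG2 (endogenous TF activity on cis promoters), 24 h compound exposure; gain or loss of signal fitted against DMSO.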

[7] = molecular target: Myc proto-oncogene protein (Homo sapiens) (UniProt P01106); experiment: ATG_Myc_CIS: Attagene CIS-FACTORIAL HepG2 Assay for human Myelocytomatosis (Myc) Proto-Oncogene Transcription Factor (AID 2282990); conditions: HepG2, Attagene cis-reporter transcription factor activity; actives raise or lower the signal
Outline: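 DMSO-normalised, bidirectionally fitted reporter mRNA signal. HepG2 cells transfected with cis reporter constructs, treated 24 h; transcripts detected by RT-PCR, 6-FAM primer extension and CE.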

[8] = ATG_NF_kB_CIS: Attagene CIS-FACTORIAL HepG2 Assay for human Nuclear Factor Kappa B (NF-kB) (AID 2282991); conditions: HepG2 Attagene cis-factorial NF-kB reporter mRNA; actives raise or lower the signal
Outline: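 Measures mRNA induction of an NF-kB-responsive cis-element reporter in HepG2 cells transfected with multiple reporter units, sampled 24 h post-dosing; quantified by fluorescence after RT-PCR and capillary electrophoresis, fitted for activation or inhibition against DMSO.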

[9] = ATG_NRF2_ARE_CIS: Attagene CIS-FACTORIAL HepG2 Assay for human Nuclear Factor Erythroid 2 Related Factor 2 (NFR2) response to Antioxidant Response Elements (ARE) (AID 2282992); conditions: HepG2 Attagene ARE/NRF2 reporter, transcription factor activity; actives raise or lower the signal;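 on AC50: reporter mRNA level measured by RT-PCR and capillary electrophoresis fluorescence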
Outline: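 Transient MRTU transfection of HepG2; 24 h compound exposure; TriZol RNA, RT with oligo(dT), PCR, 6-FAM primer extension, HpaI cut, CE. Bidirectional fit vs DMSO.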

[10] = ATG_Oct_MLP_CIS: Attagene CIS-FACTORIAL HepG2 Assay for human Octamer-Binding Transcription Factor (Oct) (AID 2282993); conditions: HepG2 Attagene cis-factorial Oct reporter, mRNA; actives raise or lower the signal
Outline: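 Read-out: reporter mRNA via RT-PCR plus capillary electrophoresis of 6-FAM-labelled fragments. Transiently transfected HepG2, 24 h exposure, endogenous TF activity on cis elements. Gain or loss of signal fitted relative to DMSO.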

[11] = molecular target: Cellular tumor antigen p53 (Homo sapiens) (UniProt P04637); experiment: ATG_p53_CIS: Attagene CIS-FACTORIAL HepG2 Assay for human p53 Transcription Factor (AID 2282994); conditions: HepG2 p53 cis-element reporter, Attagene mRNA; actives raise or lower the signal
Outline: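 HepG2, transient MRTU transfection (cis promoter elements, endogenous TFs); 24 h dosing; RNA isolation, RT-PCR, 6-FAM primer extension, HpaI digest, CE fluorescence; bidirectional fit vs DMSO.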

[12] = molecular target: Oxysterols receptor LXR-beta (Homo sapiens) (UniProt P55055); experiment: ATG_LXRb_TRANS: Attagene TRANS-FACTORIAL HepG2 Assay for human Liver X Receptor beta (LXRb) (AID 2282981; active means hit-call score of the fitted dose curve at least 0.9, where 1 is the maximum); conditions: HepG2 Attagene TRANS GAL4-LXRb reporter, mRNA
Outline: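 In this TRANS format, exogenous chimeric NR-Gal4 protein activity, not endogenous factors, drives reporter expression in transfected human HepG2 cells. Exposure lasted 24 h; reporter mRNA was read by fluorescent capillary electrophoresis.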

[13] = molecular target: Hepatocyte nuclear factor 4-alpha (Homo sapiens) (UniProt P41235); experiment: ATG_HNF4a_TRANS: Attagene TRANS-FACTORIAL HepG2 Assay for human Hepatocyte Nuclear Factor 4 alpha (HNF4a) (AID 2282982; active means hit-call score of the fitted dose curve at least 0.9, where 1 is the maximum); conditions: HepG2 HNF4a transactivation reporter, mRNA readout
Outline: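 Cells used were human HepG2, transiently carrying GAL4-UAS reporter units read out against exogenous NR-GAL4 chimeras. Reporter transcript levels after 24 h dosing were quantified by fluorescent RT-PCR and capillary electrophoresis.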

[14] = molecular target: Nuclear respiratory factor 1 (Homo sapiens) (UniProt Q16656); experiment: ATG_NRF1_CIS: Attagene CIS-FACTORIAL HepG2 Assay for human Nuclear Respiratory Factor 1 (NRF1) Orphan Gene (AID 2282987); conditions: HepG2 NRF1 cis-element reporter, Attagene multiplex; actives raise or lower the signal
Outline: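 Cells (HepG2, transient MRTU transfection) are exposed to compound for 24 h, then RNA isolated and reporter mRNA amplified and fluorescently labelled. Fragments are separated by capillary electrophoresis; signal change is fitted bidirectionally relative to DMSO.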

[15] = ATG_M_06_TRANS: Attagene TRANS-FACTORIAL HepG2 Assay for M06 Transcription Factor (Internal Marker) (AID 2282983; active means hit-call score of the fitted dose curve at least 0.9, where 1 is the maximum); conditions: HepG2 Attagene TRANS M06 internal marker reporter
Outline: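 Cells: HepG2, transient multi-reporter transfection. Exposure: 24 h. Detection: RT-PCR, 6-FAM labelling, HpaI digestion (2 h, 37 °C), capillary electrophoresis. Baseline: DMSO.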

[16] = BSK_3C_TissueFactor: BioMAP Diversity Plus: 3C Assay for Tissue Factor Biomarker Activity (AID 2282997); conditions: BioMAP 3C HUVEC, tissue factor biomarker readout; actives raise or lower the signal
Outline: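 Dosing of human umbilical vein endothelial cells preceded a 24 h incubation. Tissue Factor was then read by ELISA, with increases and decreases both scored relative to DMSO controls.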

[17] = BSK_3C_uPAR: BioMAP Diversity Plus: 3C Assay for Urokinase-type plasminogen activator receptor (uPAR) Biomarker Activity (AID 2282998); conditions: BioMAP 3C HUVEC, uPAR biomarker ELISA; actives raise or lower the signal
Outline: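 HUVEC primary cells; 24 h post-dose; uPAR by ELISA; gain or loss of signal fitted bidirectionally vs DMSO baseline.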

[18] = BSK_3C_VCAM1: BioMAP Diversity Plus: 3C Assay for Vascular cell adhesion molecule 1 (VCAM1) Biomarker Activity (AID 2282999); conditions: BioMAP 3C HUVEC, VCAM1 ELISA, cytokine-stimulated; actives raise or lower the signal
Outline: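 Human umbilical vein endothelial cells were dosed with compound for 24 h, after which cell-surface VCAM-1 was quantified by ELISA. Bidirectional curve fitting used DMSO as negative control and activity baseline.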

[19] = BSK_4H_Eotaxin3: BioMAP Diversity Plus: 4H Assay for Eotaxin 3 Biomarker Activity (AID 2283000); conditions: primary human endothelial cells (HUVEC); actives raise or lower the signal
Outline: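 Human umbilical vein endothelial cells (BSK_4H system) dosed with test chemical; Eotaxin-3 (CCL26) measured by ELISA 24 h after dosing. Bidirectional curve fitting relative to DMSO negative control as baseline.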

Sequence of Myc proto-oncogene protein (Homo sapiens) (P01106 whole entry, looked up): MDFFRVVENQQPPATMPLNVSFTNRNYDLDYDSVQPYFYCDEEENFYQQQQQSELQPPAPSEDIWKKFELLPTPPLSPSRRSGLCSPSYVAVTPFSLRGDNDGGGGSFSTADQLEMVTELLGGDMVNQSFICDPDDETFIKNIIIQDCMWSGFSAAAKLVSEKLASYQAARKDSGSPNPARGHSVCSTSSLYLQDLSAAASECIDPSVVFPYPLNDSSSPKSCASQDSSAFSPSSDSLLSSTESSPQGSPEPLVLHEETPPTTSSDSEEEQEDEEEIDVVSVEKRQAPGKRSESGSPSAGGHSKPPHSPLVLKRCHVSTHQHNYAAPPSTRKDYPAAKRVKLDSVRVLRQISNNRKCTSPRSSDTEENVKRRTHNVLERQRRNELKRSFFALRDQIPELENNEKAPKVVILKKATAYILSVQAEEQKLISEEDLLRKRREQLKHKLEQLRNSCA
Sequence of Bile acid receptor (Homo sapiens) (Q96RI1 whole entry, looked up, the tested form may be a part): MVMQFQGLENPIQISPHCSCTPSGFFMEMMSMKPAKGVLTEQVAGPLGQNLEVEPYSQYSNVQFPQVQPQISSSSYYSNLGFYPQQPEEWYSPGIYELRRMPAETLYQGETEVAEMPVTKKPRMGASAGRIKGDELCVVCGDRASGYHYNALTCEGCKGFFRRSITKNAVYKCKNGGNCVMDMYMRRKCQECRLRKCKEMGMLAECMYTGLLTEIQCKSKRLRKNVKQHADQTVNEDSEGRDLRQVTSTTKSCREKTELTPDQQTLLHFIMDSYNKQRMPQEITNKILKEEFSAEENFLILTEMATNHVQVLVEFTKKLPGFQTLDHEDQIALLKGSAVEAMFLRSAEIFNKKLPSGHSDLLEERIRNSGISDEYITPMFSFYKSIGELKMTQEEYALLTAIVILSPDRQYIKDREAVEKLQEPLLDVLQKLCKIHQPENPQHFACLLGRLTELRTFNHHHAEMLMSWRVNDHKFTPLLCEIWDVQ
Sequence of Nuclear respiratory factor 1 (Homo sapiens) (Q16656 whole entry, looked up, the tested form may be a part): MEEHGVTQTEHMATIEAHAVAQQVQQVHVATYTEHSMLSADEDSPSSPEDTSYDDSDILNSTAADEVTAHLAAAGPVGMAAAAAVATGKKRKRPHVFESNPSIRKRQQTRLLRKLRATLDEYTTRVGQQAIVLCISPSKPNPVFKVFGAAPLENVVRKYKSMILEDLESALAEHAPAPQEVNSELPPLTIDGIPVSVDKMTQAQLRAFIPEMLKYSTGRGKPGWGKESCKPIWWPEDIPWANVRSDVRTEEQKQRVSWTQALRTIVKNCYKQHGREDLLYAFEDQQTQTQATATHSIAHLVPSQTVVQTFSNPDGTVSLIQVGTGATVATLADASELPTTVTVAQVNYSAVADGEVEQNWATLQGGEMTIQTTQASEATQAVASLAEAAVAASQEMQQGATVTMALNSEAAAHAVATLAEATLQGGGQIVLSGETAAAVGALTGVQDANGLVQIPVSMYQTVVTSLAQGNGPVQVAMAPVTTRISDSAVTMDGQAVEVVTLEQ
Sequence of Oxysterols receptor LXR-alpha (Homo sapiens) (Q13133 whole entry, looked up, the tested form may be a part): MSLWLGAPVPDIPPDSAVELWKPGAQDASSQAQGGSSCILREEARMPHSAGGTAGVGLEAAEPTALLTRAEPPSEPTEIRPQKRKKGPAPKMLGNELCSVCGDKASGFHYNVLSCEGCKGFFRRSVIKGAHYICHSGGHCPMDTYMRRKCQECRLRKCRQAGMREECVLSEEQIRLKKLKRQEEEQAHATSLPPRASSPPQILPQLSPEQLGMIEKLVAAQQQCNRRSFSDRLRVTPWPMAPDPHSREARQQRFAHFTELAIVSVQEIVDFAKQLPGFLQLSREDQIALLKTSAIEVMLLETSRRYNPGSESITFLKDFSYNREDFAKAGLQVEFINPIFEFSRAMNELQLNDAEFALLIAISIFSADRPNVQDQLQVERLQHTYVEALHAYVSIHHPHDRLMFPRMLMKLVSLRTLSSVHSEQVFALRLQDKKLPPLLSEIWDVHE
Sequence of Cellular tumor antigen p53 (Homo sapiens) (P04637 whole entry, looked up): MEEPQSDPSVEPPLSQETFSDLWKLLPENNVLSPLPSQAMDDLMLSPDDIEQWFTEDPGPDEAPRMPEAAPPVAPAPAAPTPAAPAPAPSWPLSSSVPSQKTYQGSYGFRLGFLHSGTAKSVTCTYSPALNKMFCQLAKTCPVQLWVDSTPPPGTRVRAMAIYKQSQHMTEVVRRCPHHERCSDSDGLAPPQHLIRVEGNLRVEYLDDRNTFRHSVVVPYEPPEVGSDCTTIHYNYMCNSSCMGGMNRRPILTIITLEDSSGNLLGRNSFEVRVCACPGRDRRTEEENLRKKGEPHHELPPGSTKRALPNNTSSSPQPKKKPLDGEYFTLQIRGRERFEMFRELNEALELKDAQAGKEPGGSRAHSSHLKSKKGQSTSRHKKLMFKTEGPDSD
Sequence of Nuclear receptor subfamily 4 group A member 2 (Homo sapiens) (P43354 whole entry, looked up): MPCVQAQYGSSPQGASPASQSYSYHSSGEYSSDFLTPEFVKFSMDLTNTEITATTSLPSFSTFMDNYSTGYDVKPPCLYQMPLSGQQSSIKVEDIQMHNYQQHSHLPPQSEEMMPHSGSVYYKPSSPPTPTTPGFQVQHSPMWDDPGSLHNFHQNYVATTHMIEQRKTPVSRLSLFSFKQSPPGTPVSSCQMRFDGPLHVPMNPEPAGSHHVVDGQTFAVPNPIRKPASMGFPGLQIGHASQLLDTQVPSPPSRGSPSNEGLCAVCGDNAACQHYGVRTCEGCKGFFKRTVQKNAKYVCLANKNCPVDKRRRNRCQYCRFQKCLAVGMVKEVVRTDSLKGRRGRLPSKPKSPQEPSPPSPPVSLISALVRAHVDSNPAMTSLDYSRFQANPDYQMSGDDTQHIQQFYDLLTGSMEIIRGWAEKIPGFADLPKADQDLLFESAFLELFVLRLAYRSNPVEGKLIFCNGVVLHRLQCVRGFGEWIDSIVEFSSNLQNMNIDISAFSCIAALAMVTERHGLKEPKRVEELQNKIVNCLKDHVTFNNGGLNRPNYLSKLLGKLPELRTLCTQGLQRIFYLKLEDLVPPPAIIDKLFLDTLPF
Sequence of Hepatocyte nuclear factor 4-alpha (Homo sapiens) (P41235 whole entry, looked up, the tested form may be a part): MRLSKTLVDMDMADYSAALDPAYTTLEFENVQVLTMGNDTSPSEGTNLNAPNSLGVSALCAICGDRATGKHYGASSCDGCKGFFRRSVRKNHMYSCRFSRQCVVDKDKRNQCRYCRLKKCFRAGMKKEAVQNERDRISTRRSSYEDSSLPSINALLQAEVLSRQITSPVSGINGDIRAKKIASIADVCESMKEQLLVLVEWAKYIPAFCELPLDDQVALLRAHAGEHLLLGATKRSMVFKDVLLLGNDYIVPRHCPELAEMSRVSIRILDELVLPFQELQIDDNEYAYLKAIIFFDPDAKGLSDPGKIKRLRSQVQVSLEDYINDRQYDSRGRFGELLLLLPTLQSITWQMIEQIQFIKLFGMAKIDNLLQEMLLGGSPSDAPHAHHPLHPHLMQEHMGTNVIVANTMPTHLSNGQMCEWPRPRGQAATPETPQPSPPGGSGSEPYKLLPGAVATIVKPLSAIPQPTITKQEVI
Sequence of Transcriptional activator Myb (Homo sapiens) (P10242 whole entry, looked up): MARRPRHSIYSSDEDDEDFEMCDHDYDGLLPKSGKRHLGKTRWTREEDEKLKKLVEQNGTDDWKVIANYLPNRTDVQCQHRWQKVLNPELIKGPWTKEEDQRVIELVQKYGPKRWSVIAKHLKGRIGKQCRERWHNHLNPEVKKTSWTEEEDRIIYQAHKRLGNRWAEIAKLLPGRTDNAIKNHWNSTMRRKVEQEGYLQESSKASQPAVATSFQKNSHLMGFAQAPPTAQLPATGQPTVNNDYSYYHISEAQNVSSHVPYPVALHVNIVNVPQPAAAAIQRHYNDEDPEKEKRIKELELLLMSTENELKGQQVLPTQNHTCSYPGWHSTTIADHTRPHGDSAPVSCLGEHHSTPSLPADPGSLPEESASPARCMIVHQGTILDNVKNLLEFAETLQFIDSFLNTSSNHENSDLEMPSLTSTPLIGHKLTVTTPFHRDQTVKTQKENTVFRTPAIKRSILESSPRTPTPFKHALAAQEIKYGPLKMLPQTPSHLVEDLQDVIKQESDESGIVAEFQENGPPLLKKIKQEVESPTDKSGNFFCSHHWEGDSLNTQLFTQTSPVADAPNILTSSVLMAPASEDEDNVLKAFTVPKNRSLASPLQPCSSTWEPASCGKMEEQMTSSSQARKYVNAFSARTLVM
Sequence of Oxysterols receptor LXR-beta (Homo sapiens) (P55055 whole entry, looked up, the tested form may be a part): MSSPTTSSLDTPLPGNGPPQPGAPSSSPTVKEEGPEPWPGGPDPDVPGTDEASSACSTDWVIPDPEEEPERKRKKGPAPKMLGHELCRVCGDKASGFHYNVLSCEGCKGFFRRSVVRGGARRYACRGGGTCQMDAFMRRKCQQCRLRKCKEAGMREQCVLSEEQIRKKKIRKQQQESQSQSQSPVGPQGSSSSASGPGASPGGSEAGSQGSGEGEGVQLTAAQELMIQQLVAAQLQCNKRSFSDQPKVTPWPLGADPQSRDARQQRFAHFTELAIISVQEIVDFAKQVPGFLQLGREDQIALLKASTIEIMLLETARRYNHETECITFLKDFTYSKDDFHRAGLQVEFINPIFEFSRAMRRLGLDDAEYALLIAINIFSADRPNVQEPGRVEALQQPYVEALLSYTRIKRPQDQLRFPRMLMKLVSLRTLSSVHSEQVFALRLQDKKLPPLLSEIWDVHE

In the case of `CCCCCCCCCCC=CC#N`, the outcome [1] is reported as “inactive”, the outcome [2] is reported as “inactive” and the outcome [3] is reported as “inactive”. For the same compound, the outcome [4] was “inactive”, the outcome [5] was “inactive” and the outcome [6] was “inactive”. The outcome [7] was “inactive”, the outcome [8] was “inactive” and the AC50 [9] was 114 µM (active). The outcome [10] was “inactive” and the outcome [11] was “inactive”.
With `C=CCCCCCCCCC(=O)OCCCC` the outcome [1] was “inactive”, the outcome [12] was “inactive” and the outcome [13] was “inactive”. The outcome [3] was “inactive”, the outcome [4] was “inactive” and the outcome [5] was “inactive”. For the same compound, the outcome [14] was “inactive”, the outcome [6] was “inactive” and the outcome [7] was “inactive”. The outcome [8] was “inactive”, the outcome [9] was “inactive” and the outcome [10] was “inactive”. The outcome [11] was “inactive”.
For `Cc1oncc1C(=O)Nc1ccc(C(F)(F)F)cc1`, the outcome [1] was “inactive”, the outcome [12] was “inactive” and the outcome [13] was “inactive”. For the same compound, the outcome [15] was “inactive”, the outcome [3] was “inactive” and the outcome [4] was “inactive”. The outcome [5] was “inactive”, the outcome [14] was “inactive” and the outcome [6] was “inactive”. The outcome [7] was “inactive”, the outcome [8] was “inactive” and the AC50 [9] was 100 µM (active). The outcome [10] was “inactive” and the outcome [11] was “inactive”.
For `Nc1ccc(N)c(Cl)c1`, the outcome [1] was “inactive”, the outcome [4] was “inactive” and the outcome [5] was “inactive”. For the same compound, the outcome [14] was “inactive”, the AC50 [6] was 46.6 µM (active) and the AC50 [7] was 33.4 µM (active). For the same compound, the AC50 [9] was 4.45 µM (active), the outcome [10] was “inactive” and the outcome [16] was “inactive”. For the same compound, the outcome [17] was “inactive”, the AC50 [18] was 7.54 µM (active) and 7.95 µM (active) and the AC50 [19] was 20 µM (active) and 15.1 µM (active).
For `O=C1C=CC(=O)O1`, the outcome [1] was “inactive”, the outcome [2] was “inactive” and the outcome [13] was “inactive”. The outcome [15] was “inactive”, the outcome [3] was “inactive” and the outcome [5] was “inactive”. For the same compound, the outcome [6] was “inactive”, the outcome [7] was “inactive” and the outcome [8] was “inactive”. For the same compound, the outcome [9] was “inactive” and the outcome [10] was “inactive”.
For `CCOC(=O)NNc1nncc2ccccc12`, the outcome [1] was “inactive”, the outcome [15] was “inactive” and the outcome [3] was “inactive”. The outcome [5] was “inactive”, the outcome [14] was “inactive” and the outcome [6] was “inactive”. For the same compound, the outcome [7] was “inactive”, the outcome [8] was “inactive” and the outcome [9] was “inactive”. The outcome [10] was “inactive” and the outcome [11] was “inactive”.
In the case of `Cn1c(=O)[nH]c2ncn(C)c2c1=O`, the outcome [1] is reported as “inactive”, the outcome [12] is reported as “inactive” and the outcome [13] is reported as “inactive”. For the same compound, the outcome [3] was “inactive”, the outcome [5] was “inactive” and the outcome [14] was “inactive”. For the same compound, the outcome [6] was “inactive”, the outcome [7] was “inactive” and the outcome [8] was “inactive”. The outcome [9] was “inactive”, the outcome [10] was “inactive” and the outcome [11] was “inactive”.
With `Cc1ccc(N/N=c2\c(=O)cc/c(=N/Nc3ccc(S(=O)(=O)O)cc3)c2=O)c(C)c1` the outcome [2] was “inactive”, the outcome [15] was “inactive” and the outcome [3] was “inactive”. The outcome [4] was “inactive”, the outcome [5] was “inactive” and the outcome [14] was “inactive”. For the same compound, the outcome [6] was “inactive”, the outcome [7] was “inactive” and the outcome [9] was “inactive”. The outcome [11] was “inactive”.
For `COC(=O)c1ccccc1OC`, the outcome [1] was “inactive”, the outcome [4] was “inactive” and the outcome [14] was “inactive”. The outcome [6] was “inactive”, the outcome [7] was “inactive” and the outcome [9] was “inactive”. The outcome [10] was “inactive”.
With `C=C(C)C(=O)OCC(C)C` the outcome [1] was “inactive”, the outcome [4] was “inactive” and the outcome [5] was “inactive”. For the same compound, the outcome [7] was “inactive”, the outcome [8] was “inactive” and the outcome [10] was “inactive”. The outcome [11] was “inactive”.
In the case of `C1CN(SSN2CCOCC2)CCO1`, the outcome [2] is reported as “inactive”, the outcome [13] is reported as “inactive” and the outcome [3] is reported as “inactive”. For the same compound, the outcome [4] was “inactive”, the outcome [5] was “inactive” and the outcome [14] was “inactive”. The outcome [6] was “inactive”, the outcome [7] was “inactive” and the AC50 [9] was 18.8 µM (active). For the same compound, the outcome [10] was “inactive” and the outcome [11] was “inactive”.
For `O=C(O)C(c1ccc(Cl)cc1)c1ccc(Cl)cc1`, the outcome [2] was “inactive”, the outcome [13] was “inactive” and the outcome [5] was “inactive”. The outcome [14] was “inactive”, the outcome [6] was “inactive” and the outcome [7] was “inactive”. The outcome [8] was “inactive”, the outcome [9] was “inactive” and the outcome [10] was “inactive”.

— PubChem BioAssay (EPA / NIEHS)
